Inconclusive results are not listed. Calls of active or inactive are those of the source. The call rests on the fitted dose curve; in most records, active means well fitted curve in the direction sought with a large enough effect; inconclusive means small, poorly fitted or top-dose-only effect, or another doubt; inactive means no such curve, though single readings can be large; an effect the other way counts as inactive or inconclusive.
Tests used:
[1] = biological target: Nuclear receptor subfamily 1 group I member 3 (Homo sapiens) (UniProt Q14994); experiment: qHTS for Constitutive Androstane Receptor (CAR) Antagonist screened against the NCATS CANVASS Library (AID 1347372); details: HepG2-hCAR-CYP2B6 luciferase, CITCO-stimulated antagonist mode; series mostly up to 15.4 µM;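 further: cells stimulated with 50 nM CITCO agonist so inhibition reflects antagonism; luciferase from CYP2B6 promoter reporter driven by hCAR in HepG2 cells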
Procedure, shortened: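 Luminescence readout (ONE-Glo, 30 min RT) of CYP2B6-2.2kb reporter in HepG2-hCAR cells after 24hr, 37C treatment with compound against 50 nM CITCO; CellTiter-Fluor viability read beforehand.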

[2] = biological target: Nuclear receptor subfamily 1 group I member 3 (Homo sapiens) (UniProt Q14994); experiment: qHTS for Constitutive Androstane Receptor (CAR) Agonist screened against the NCATS CANVASS Library (AID 1347373); details: HepG2-hCAR-CYP2B6 luciferase reporter, ONE-Glo luminescence; series mostly up to 15.4 µM;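 further: every well also contained 1.5 µM PK11195 alongside the test compound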
Procedure, shortened: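 In an 11-point concentration series, compounds were incubated 24hr with HepG2 cells carrying hCAR and a CYP2B6-2.2kb reporter, with PK11195 at 1.5uM final. A CellTiter-Fluor viability read preceded the ONE-Glo luminescence read.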

[3] = qHTS for Hypoxia signaling pathway (HIF-1) antagonists against the NCATS CANVASS Library (AID 1347374); details: HRE-bla ME-180 cells, HIF-1 beta-lactamase reporter, CoCl2; series mostly up to 12.8 µM;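 further: HRE-bla ME-180 cells stimulated with cobalt chloride to stabilize HIF-1alpha; nearly all actives have a fitted effect of over 60% in size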
Procedure, shortened: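 Beta-lactamase reporter under HRE control in ME-180 cells; CoCl2 stimulus (60 uM solution as added), compounds 11-pt qHTS, 17 h 37C. CCF4 dye 2 h RT, 460/530 nm emission. CellTiter-Glo viability in same wells.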

[4] = qHTS for Hypoxia signaling pathway (HIF-1) agonists against the NCATS CANVASS Library (AID 1347375); details: HRE-bla ME-180 cells, HIF-1 beta-lactamase reporter, 17 h; series mostly up to 12.8 µM
Procedure, shortened: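 An HRE-beta-lactamase ME-180 line is exposed for 17 h to an 11-point compound series, then read by CCF4-AM FRET. Cytotoxicity is measured in parallel in the same wells with CellTiter-Glo, and autofluorescence is checked separately.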

[5] = 10-beta competent E. coli microbial cell viability qHTS against the NCATS CANVASS Library (AID 1347376); details: E. coli 10-beta viability, BacTiter-Glo ATP luminescence, overnight; series mostly up to 15.4 µM
Procedure, shortened: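 Overnight 37C exposure of 10-beta E. coli (0.2 OD) to an 11-point concentration series; ATP-based luminescence after 20 min room-temperature reagent incubation; daunomycin as control.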

[6] = DH5-alpha competent E. coli microbial cell viability qHTS against the NCATS CANVASS Library (AID 1347377); details: BacTiter-Glo ATP luminescence, overnight; series mostly up to 15.4 µM
Procedure, shortened: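 Overnight incubation at 37C, 5% CO2 of E. coli DH5-alpha (diluted to 0.2 OD) with compounds precedes BacTiter-Glo addition. Luminescence, acquired after 20 min at room temperature, reflects viable-cell ATP.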

[7] = qHTS for H2AX Agonists against the NCATS CANVASS Library (AID 1347378); details: CHO-K1 H2AX phosphorylation, HTRF TR-FRET, 3 h; series mostly up to 25.6 µM
Procedure, shortened: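 CHO-K1 cells (1000/well, overnight at 37C) exposed to compounds at several concentrations for 3 hr at 37C, 0.76% DMSO final. Lysates read by TR-FRET (phospho-H2AX S139 Eu-cryptate antibody / H2AX-d2 antibody) after 24 hr at room temperature; 665/615 nm ratio.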

[8] = qHTS for Inflammasome Signaling Inhibitors: IL-1-beta AlphaLISA screen against the NCATS CANVASS Library (AID 1347379); details: THP-1 LPS/ATP, IL-1B AlphaLISA secretion, 16 h; series mostly up to 19.2 µM;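 further: human THP-1 cells primed with LPS then triggered with ATP; secreted IL-1B measured as AlphaLISA emission at 615 nm; lower signal means less IL-1B release which is the wanted effect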
Procedure, shortened: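 THP-1, 1 hr compound pre-incubation, then LPS 250 ng/mL + ATP 1.25 mM (final); 16 hr total with compound; IL-1B AlphaLISA, ex 680/em 615 nm; 11-point qHTS, up to 57.5 uM final.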

[9] = Inflammasome Signaling qHTS Counterscreen: IL-1-beta AlphaLISA counterscreen against the NCATS CANVASS Library (AID 1347381); details: Purified IL-1beta AlphaLISA signal interference counterscreen; series mostly up to 19.2 µM;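 further: cell-free check with purified IL-1β in medium and no THP-1 cells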
Procedure, shortened: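 Here, no cellular stimulation occurs; compounds in an 11-point series meet 4 pg purified IL-1-beta directly. Bead-based AlphaLISA detection follows (1 h acceptor/antibody, then 30 min donor, dark, room temperature), with excitation at 680 nm.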

[10] = Cytotoxicity qHTS for assessment of Hepg2 cells membrane integrity screened against the NCATS CANVASS Library (AID 1347387); details: HepG2 LDH release (CytoTox-ONE) fluorescence, 5 h; series mostly up to 15.4 µM
Procedure, shortened: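 Membrane damage in HepG2 monolayers was estimated from released LDH, measured with CytoTox-ONE (ex 560/em 590 nm), after 5 hr treatment across 0.59 nM - 46 uM final.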

[11] = qHTS for Activators of p53 Stress Response Pathway screened against the NCATS CANVASS Library (AID 1347388); details: p53RE-bla HCT-116, beta-lactamase reporter, 16 h; series mostly up to 15.4 µM
Procedure, shortened: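 p53RE-bla HCT-116 cells (4000/well) were pre-incubated for 5 h, then treated with compound (11 points) for 16 h at 37C. After 2 h with CCF4, the 460/530 nm ratio gave reporter activation; CellTiter-Glo measured viability.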

[12] = qHTS assay for small molecule disruptors of mitochondrial membrane potential screened against the NCATS CANVASS Library (AID 1347389); details: HepG2 mitochondrial membrane potential, m-MPI red/green ratio, 1.5 h; series mostly up to 15.4 µM; further: nearly all actives have a fitted effect of over 60% in size
Procedure, shortened: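 Cells (HepG2) seeded the day before received compound or DMSO for 1 hr, then Mito-MPS dye for 30 min at 37C; emission at 590 nm over 535 nm gave the polarization signal.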

[13] = Secretion counterscreen for inhibitors of the SERCaMP assay screened against the NCATS CANVASS Library (AID 1347390); details: SH-SY5Y constitutive GLuc secretion, luminescence, 20 h; series mostly up to 25.5 µM;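 further: light from luciferase secreted into medium read as a measure of general secretion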
Procedure, shortened: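 SH-SY5Y cells with constitutively secreted GLuc reporter, 1000 cells/well, treated 20 h at 37C with compounds at 0.001 - 77 uM final; secreted luciferase read as luminescence after coelenterazine; Brefeldin A as positive control.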

[14] = qHTS for activators of Nrf2/ARE signaling pathway screened against the NCATS CANVASS Library (AID 1347391); details: ARE-bla HepG2, beta-lactamase reporter, 16 h; series mostly up to 15.4 µM; further: nearly all actives have a fitted effect of over 60% in size
Procedure, shortened: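 Activation of Nrf2/ARE was scored in ARE-bla HepG2 cells after 16 h compound exposure using CCF4 beta-lactamase fluorescence ratio readings.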

[15] = qHTS for activators of dead-cell proteases activity screened against the NCATS CANVASS Library (AID 1347392); details: HepG2 cytotoxicity, dead-cell protease luminescence, 5 h; series mostly up to 15.4 µM;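 further: luminescence from protease leaking out of membrane-damaged cells cleaving impermeant substrate; rising signal means more cytotoxicity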
Procedure, shortened: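 HepG2, 2000 cells/well, 18 h attach; cpd 11-pt, 5 h 37C 5% CO2; CytoTox-Glo (AAF-aminoluciferin) 15 min RT; luminescence read.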

[16] = qHTS for inhibitors of ER calcium dysfunction: SERCaMP assay screened against the NCATS CANVASS Library (AID 1347393); details: SH-SY5Y GLuc-SERCaMP secretion, thapsigargin, luminescence; series mostly up to 25.5 µM;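 further: lower secreted reporter signal means inhibitor of ER calcium depletion; nearly all actives have a fitted effect of over 40% in size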
Procedure, shortened: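 SH-SY5Y GLuc-SERCaMP, 1000 cells/well, 4 h attach; cpd 16 h, 37C/5% CO2; thapsigargin (added as 6x 600 nM) 4 h; coelenterazine; luminescence. Reduced reporter release = ER Ca stabilization.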

[17] = Vero-766 cells viability qHTS against the NCATS CANVASS Library: Counterscreen for Zika virus inhibition assay (AID 1347394); details: Vero 766 viability, CellTiter-Glo luminescence, 72 h; series mostly up to 15.4 µM; further: nearly all actives have a fitted effect of over 60% in size
Procedure, shortened: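 Vero 766 cells (1000/well), without Zika virus, were exposed to compounds for 72 h at 37C. Viability was measured by CellTiter Glo luminescence. Media-only wells served as 100% inhibition.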

[18] = qHTS for inhibitors of Wild type Zika virus screened against the NCATS CANVASS Library (AID 1347396); details: Vero cells, Zika virus CPE, CellTiter-Glo, 72 h; series mostly up to 15.3 µM;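 further: ATP luminescence of surviving cells so rescue from viral cell killing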
Procedure, shortened: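 Vero 766 cells, 1000/well, o/n attach; cpds pin-transferred (11-pt qHTS); WT Zika added; 72 h, 37C, 5% CO2; CellTiter Glo lumi. Uninfected + vehicle = 100% inhibition.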

[19] = Viability qHTS for inhibitors of the SERCaMP assay screened against the NCATS CANVASS Library (AID 1347400); details: SH-SY5Y SERCaMP cells viability, CellTiter-Glo, 48 h; series mostly up to 30.7 µM; further: nearly all actives have a fitted effect of over 70% in size
Procedure, shortened: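 Measures loss of viability in SERCaMP reporter SH-SY5Y cells treated for 48 h with compounds; luminescent ATP detection by CellTiter-Glo.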

[20] = Redox Reaction Profiling qHTS: Assay Interference Panel against the NCATS CANVASS Library (AID 1347401); details: resazurin-DTT redox cycling, fluorescence, 15 min; series mostly up to 19.1 µM
Procedure, shortened: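 Fluorescence read-out (525 nm excitation, 598 nm emission) at time zero and after 15 min in the dark tracked resorufin formation. Mix: 5 uM resazurin, 200 uM DTT, HEPES pH 7.3 buffer with NaCl.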

Measured: outcome

Chain of Nuclear receptor subfamily 1 group I member 3 (Homo sapiens) (Q14994 whole entry, looked up): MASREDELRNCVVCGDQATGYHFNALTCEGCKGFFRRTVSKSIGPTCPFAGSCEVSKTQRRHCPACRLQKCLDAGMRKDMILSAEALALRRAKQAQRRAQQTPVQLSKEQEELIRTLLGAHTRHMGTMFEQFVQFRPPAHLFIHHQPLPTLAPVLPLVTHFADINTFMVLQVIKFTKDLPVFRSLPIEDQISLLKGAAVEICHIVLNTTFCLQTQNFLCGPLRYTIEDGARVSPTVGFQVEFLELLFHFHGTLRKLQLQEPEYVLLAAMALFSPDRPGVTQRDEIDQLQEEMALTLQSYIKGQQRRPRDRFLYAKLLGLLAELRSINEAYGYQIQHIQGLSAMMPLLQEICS

C[C@@H]1O[C@@H](OC[C@H]2O[C@@H](Oc3c(-c4ccc(O)c(O)c4)oc4cc(O)cc(O)c4c3=O)[C@H](O)[C@@H](O)[C@@H]2O)[C@H](O)[C@H](O)[C@H]1O
inactive: [1] | [2] | [3] | [4] | [5] | [6] | [7] | [8] | [9] | [10] | [11] | [12] | [13] | [14] | [15] | [16] | [17] | [18] | [19] | [20]

— PubChem BioAssay (NCATS)
